PubChem BioAssay (Tox21)
Records with an inconclusive call do not appear. Unmarked numbers belong to inactive results. The source made the active and inactive calls. The call rests on the fitted dose curve; in most records, active means well fitted activation curve with a large enough effect in the signal ratio in the repeat runs (not every such curve was filed as active); inconclusive means weak or mixed curves, or effect the other way; inactive means no such curve, though single readings can be large or run the other way; the % refers to the signal ratio.
On the % scale 0 is the no-effect control and ±100 the full control effect; potency means the concentration at half of the fitted maximal effect.

These compounds were tested against Peroxisome proliferator-activated receptor gamma (Homo sapiens) (UniProt P37231) (assay: qHTS assay to identify small molecule agonists of the peroxisome proliferator-activated receptor gamma (PPARg) signaling pathway (AID 743094)). Conditions: HEK293H PPARg-UAS-bla, beta-lactamase FRET ratio, 17 h; series mostly up to 57 µM; activation: at the top concentration.
Chain of Peroxisome proliferator-activated receptor gamma (Homo sapiens) (P37231 whole entry, looked up): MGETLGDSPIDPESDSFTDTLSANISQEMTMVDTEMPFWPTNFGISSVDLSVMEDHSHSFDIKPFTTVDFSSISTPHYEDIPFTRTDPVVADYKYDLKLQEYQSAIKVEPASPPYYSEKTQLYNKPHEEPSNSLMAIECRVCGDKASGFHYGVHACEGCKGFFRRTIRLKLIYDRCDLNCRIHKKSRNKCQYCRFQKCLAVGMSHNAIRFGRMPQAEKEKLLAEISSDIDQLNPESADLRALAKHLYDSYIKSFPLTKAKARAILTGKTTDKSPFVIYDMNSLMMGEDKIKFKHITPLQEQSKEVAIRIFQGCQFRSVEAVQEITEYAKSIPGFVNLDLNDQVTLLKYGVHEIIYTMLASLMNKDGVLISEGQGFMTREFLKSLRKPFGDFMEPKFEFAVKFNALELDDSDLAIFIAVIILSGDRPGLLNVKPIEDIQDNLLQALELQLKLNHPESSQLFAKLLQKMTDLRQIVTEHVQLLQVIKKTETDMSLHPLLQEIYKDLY
Summary of the method: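 Cells from the PPARg UAS-bla HEK293H line are plated and incubated 5 h at 37C. Compounds in DMSO are pinned in and left 17 h at 37C. LiveBLAzer B/G substrate is then added for 1 h at room temperature before fluorescence is measured.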
With `Fc1ccc(Oc2ccnc3cc(Cl)cc(Cl)c23)cc1` the Potency was 43.6 µM (active).
For `CC(c1ccc(O)cc1)c1ccc(O)cc1`, the “activation” value was -8.01%.
`O=C(CCCN1CCC2(CC1)C(=O)NCN2c1ccccc1)c1ccc(F)cc1` was tested, and the “activation” value was -8.06%.
With `CC(=O)/C=C/c1ccc2c(c1)OCO2` the “activation” value was 1.5% [at 78.9 µM].
In the case of `c1ccc(Nc2ccc3ccccc3c2)cc1`, the “activation” value is reported as -5.44%.
`COP(=S)(OC)Oc1cc(Cl)c(Br)cc1Cl` was tested, and the “activation” value was -10.9%.
In the case of `Clc1ccc(CO/N=C(\Cn2ccnc2)c2ccc(Cl)cc2Cl)c(Cl)c1`, the “activation” value is reported as 9.15%.
In the case of `Cc1c(Cl)c(=O)oc2cc(OP(=O)(OCCCl)OCCCl)ccc12`, the “activation” value is reported as -1.66%.
With `Nc1ccccc1C(=O)Oc1ccc2ccccc2c1` the “activation” value was 4.03%.
`CC(=O)OC1(c2ccccc2)CCN(CCc2ccccc2)CC1` was tested, and the “activation” value was -7.83% [at 78.9 µM].
`BrC(Br)C(Br)(Br)Br` was tested, and the “activation” value was 1.35% [at 78.9 µM].
With `Nc1ccc(Cc2ccc(N)c(Cl)c2)cc1Cl` the “activation” value was -10.8%.
In the case of `CCOc1cc(C(C)(C)C)ccc1C1COC(c2c(F)cccc2F)=N1` (centres undefined), the “activation” value is reported as -12.2%.
In the case of `Cc1ccc(OP(=O)(Oc2ccccc2)Oc2ccccc2)cc1`, the “activation” value is reported as 5.21% [at 78.9 µM].
